# Tests used:
# Type in all cases: functional
# [1] = system: Plasmodium falciparum; assay: GSK_TCMDC: Inhibition of Plasmodium falciparum 3D7 in whole red blood cells, using parasite LDH activity as an index of growth. Test compounds present at 2uM
# [2] = system: Plasmodium falciparum; assay: GSK_TCMDC: Inhibition of Plasmodium falciparum Dd2 in whole red blood cells, using parasite LDH activity as an index of growth. Test compounds present at 2uM
# [3] = system: HepG2; assay: GSK_TCMDC: Percent inhibition of human HepG2 cell line. Test compounds present at 10uM.
smiles,measurement,setting,value
Cl.NC1=NC(c2ccccc2)N(OCc2ccccc2)C(N)=N1 (stereo unspecified),Inhibition,[1],96%
same,Inhibition,[2],21%
same,Inhibition,[3],5%
CCCCCCN1CCCN(Cc2ccc(C(=O)Nc3ccc(CC)cc3)cc2)CC1.O=C(O)C(F)(F)F,Inhibition,[1],97%
same,Inhibition,[2],50%
same,Inhibition,[3],53%
O=C(Nc1cccc(Cl)c1Cl)N[C@H]1CCN(CCCCCNC(=O)C2CC2c2ccc(Cl)c(Cl)c2)C1 (stereo partly specified),Inhibition,[1],87%
same,Inhibition,[2],0%
same,Inhibition,[3],40%
CCc1cc(-c2onc(C)c2-c2cc3ccccc3o2)c(O)cc1OC,Inhibition,[1],95%
same,Inhibition,[2],33%
same,Inhibition,[3],48%
CO/C(=C\C=C\c1cc2cc(Cl)c(Cl)cc2[nH]1)C(=O)NC1CC2CCC(C1)N2C.Cl (stereo unspecified),Inhibition,[1],88%
same,Inhibition,[2],23%
same,Inhibition,[3],46%
Cc1cc(NC(=O)Nc2ccc(Cl)cc2F)c2ccccc2n1,Inhibition,[1],100%
same,Inhibition,[2],71%
same,Inhibition,[3],10%
COC(=O)c1cccc(N2CCN(CCCNC(=O)/C(=C/C=C/c3cc4cc(Cl)c(Cl)cc4[nH]3)OC)CC2)c1.Cl,Inhibition,[1],100%
same,Inhibition,[2],59%
same,Inhibition,[3],38%
CCOc1ccc(NC(=O)c2cccc(CN3CCCN(Cc4cccc(O)c4)CC3)c2)cc1.O=C(O)C(F)(F)F,Inhibition,[1],95%
same,Inhibition,[2],23%
same,Inhibition,[3],22%
CC(C)(C)[C@@H](Nc1ccc(C#N)c2ccccc12)C(=O)NC1(Cc2ccc(O)cc2)CCCC1,Inhibition,[1],90%
same,Inhibition,[2],74%
same,Inhibition,[3],14%
C=C(C)Cn1cc(C2CCN(CCCCNC(=O)c3sc(-c4ccc(Cl)cc4Cl)nc3CO)CC2)c2ccccc21,Inhibition,[1],82%
same,Inhibition,[2],19%
same,Inhibition,[3],22%
CC(O)C1CCCCN1C(=O)c1cccc(-c2cccc(-c3nc4cc(F)ccc4[nH]3)c2)c1 (stereo unspecified),Inhibition,[1],100%
same,Inhibition,[2],99%
same,Inhibition,[3],42%
CC(=O)N(Cc1ccc(CC(C)NCCc2cccc(Cl)c2)cc1)Cc1ccc(CC(C)NCCc2cccc(Cl)c2)cc1 (stereo unspecified),Inhibition,[1],100%
same,Inhibition,[2],94%
same,Inhibition,[3],98%
COc1cc(C(=O)N2CCOC(CCN3CCC(Cc4ccc(F)cc4)CC3)(c3ccc(Cl)c(Cl)c3)C2)cc(OC)c1OC (stereo unspecified),Inhibition,[1],88%
same,Inhibition,[2],58%
same,Inhibition,[3],44%
COc1ccc(CNc2nc(NCCc3ccccc3)c3cc(OC)c(OC)cc3n2)cc1OC,Inhibition,[1],100%
same,Inhibition,[2],100%
same,Inhibition,[3],48%
Cl.O=C(O[C@H]1CN[C@H](C#Cc2cc3c(Nc4ccc(OCc5cccc(F)c5)c(Cl)c4)ncnc3s2)C1)N1CCCC1,Inhibition,[1],99%
same,Inhibition,[2],67%
same,Inhibition,[3],11%
COc1ccc(NC(=O)[C@H](Cc2ccccc2)Nc2cc(C)nc(NCc3ccccc3C)n2)cc1.O=C(O)C(F)(F)F,Inhibition,[1],100%
same,Inhibition,[2],71%
same,Inhibition,[3],16%
Cc1cc(CNCCCCCNCc2ccc(Cl)cc2)ccc1O,Inhibition,[1],98%
same,Inhibition,[2],0%
same,Inhibition,[3],12%
C=C[C@H]1CN2CC[C@H]1C[C@H]2[C@H](O)c1ccnc2ccc(OC)cc12.O.O=S(=O)(O)O,Inhibition,[1],97%
same,Inhibition,[2],22%
same,Inhibition,[3],0%
O=C(O)C(F)(F)F.c1ccc(CCNCc2ccc(-c3cccc(-c4nc5ccccc5[nH]4)c3)cc2)nc1,Inhibition,[1],100%
same,Inhibition,[2],87%
same,Inhibition,[3],36%
CCCC(CNCc1cccc(OCC)c1)CNc1cc(=O)c2ccccc2[nH]1 (stereo unspecified),Inhibition,[1],100%
same,Inhibition,[2],97%
same,Inhibition,[3],0%
COc1ccc2nccc(N(C)CC3(O)CCN(CCc4ccc5c(c4)OCCO5)CC3)c2n1.Cl,Inhibition,[1],100%
same,Inhibition,[2],96%
same,Inhibition,[3],15%
COc1ccc(CNC2Cc3ccccc3C2)cc1-c1ccc(S(=O)(=O)NCCN2CCCC2)s1.O=C(O)C(F)(F)F,Inhibition,[1],100%
same,Inhibition,[2],100%
same,Inhibition,[3],89%
COc1ccc(-c2ccc(NC(=O)c3ccc(Cl)cc3)cc2)cc1CN1CCN(C)CC1.O=C(O)C(F)(F)F,Inhibition,[1],86%
same,Inhibition,[2],23%
same,Inhibition,[3],36%
Cl.O=C(NCCCCN1CCC(c2ccc3ccccc3c2O)CC1)c1ccc(-c2ccc(Cl)cc2)cc1,Inhibition,[1],100%
same,Inhibition,[2],99%
same,Inhibition,[3],84%
CN1CCN(S(=O)(=O)c2ccc3nccc(Nc4ccc(Oc5ccccc5)cc4)c3c2)CC1.Cl,Inhibition,[1],98%
same,Inhibition,[2],91%
same,Inhibition,[3],0%
COc1cccc2c1CCN(CCN1CCC(NC(=O)c3ccc(-c4cccc(Cl)c4Cl)cc3)CC1)C2,Inhibition,[1],100%
same,Inhibition,[2],38%
same,Inhibition,[3],47%
Br.CC1(C)NC(=N)NC(=N)N1OCC=Cc1ccccc1,Inhibition,[1],94%
same,Inhibition,[2],96%
same,Inhibition,[3],62%
